ALOX12 inh: ALOX12 (human) lipoxygenase inhibition; P18054; purified 12hLO, xylenol orange hydroperoxide absorbance; Potency, µM (series often up to 108 µM), without a hit: top-dose activity change, negative = inhibition, most hits filed as inhibitors; 580,000 tested, 1.1% active
Target sequence (P18054 whole entry, looked up): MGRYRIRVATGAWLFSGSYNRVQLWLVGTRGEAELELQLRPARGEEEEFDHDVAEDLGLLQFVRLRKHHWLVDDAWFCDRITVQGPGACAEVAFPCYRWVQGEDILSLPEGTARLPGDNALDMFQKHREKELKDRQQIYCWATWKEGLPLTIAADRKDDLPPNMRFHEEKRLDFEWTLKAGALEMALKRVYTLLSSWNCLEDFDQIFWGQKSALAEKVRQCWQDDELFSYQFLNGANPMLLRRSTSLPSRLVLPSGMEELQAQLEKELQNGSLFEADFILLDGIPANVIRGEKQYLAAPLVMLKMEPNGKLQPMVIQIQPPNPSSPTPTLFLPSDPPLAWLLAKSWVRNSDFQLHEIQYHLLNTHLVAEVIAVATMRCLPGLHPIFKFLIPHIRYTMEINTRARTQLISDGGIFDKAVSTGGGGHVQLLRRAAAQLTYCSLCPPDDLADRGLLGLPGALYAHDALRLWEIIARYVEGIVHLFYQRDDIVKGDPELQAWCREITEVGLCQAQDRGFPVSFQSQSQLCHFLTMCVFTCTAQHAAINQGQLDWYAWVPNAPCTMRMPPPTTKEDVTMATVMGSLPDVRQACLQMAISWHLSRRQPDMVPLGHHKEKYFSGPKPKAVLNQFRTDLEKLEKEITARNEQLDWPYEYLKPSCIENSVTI
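Purified human 12hLO at 150 nM in 25 mM Hepes, 0.01% Triton X-100, pH 7.0, preincubated 15 min at room temperature with compound. Reaction started with 40 uM arachidonic acid, 30 min at room temperature. Hydroperoxide measured by Fe-xylenol orange, 573/405 nm absorbance ratio.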
Gal4-VP16 FLuc: Gal4-VP16 reporter inhibition counter-screen | Drosophila S2 Gal4-VP16 UAS-luciferase, luminescence, 20 h | Potency, µM (series often up to 53.6 µM), for inactives: at the top dose activity, negative = inhibition, hits mostly inhibitors | 310,000 tested, 3.5% active;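 note: Gal4-VP16 expression switched on by copper sulfate through the metallothionein promoter; nearly all actives have a fitted effect of over 50% in size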
RORg inh: inhibitors of mouse ROR gamma transcriptional activity | AID 2551 | Drosophila S2 Gal4-RORgamma UAS-luciferase reporter, 20 h | 310,000 tested, 5.4% active | Potency, µM (doses to about 53.6 µM), for inactives: at the highest dose activity change, negative = inhibition, actives largely listed as inhibitors | P51450; note: nearly all actives have a fitted effect of over 60% in size
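A Gal4/UAS one-hybrid system in insect cells: metallothionein-promoter Gal4–ROR gamma fusion plus Photinus luciferase reporter. Copper sulfate 700 uM final, 20 hr ambient incubation, luminescent detection after 10 min with reagent.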
ELG1 repair inh: inhibitors of ELG1-dependent DNA repair in HEK293T cells; HEK293T ELG1-luciferase reporter, luminescence, 16 h; DNA damage induced by 5-fluorouridine; Potency, µM (titrated, usually from 46.1 µM), inactives show at the top dose activity change, negative = inhibition, hits mostly inhibitors; 330,000 tested, 2.3% active; note: nearly all actives have a fitted effect of over 55% in size
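Step one: seed 2,000 cells per well. Step two: pin-transfer compound or DMSO alongside 5-fluorouridine. Step three: incubate 16 hr, 37 °C, 5% CO2. Step four: add ONE-Glo, wait 30 min, read luminescence.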
TDP1 cell CPT: growth inhibition of DT40 Tdp1-/-;hTDP1 cells with camptothecin (screen for TDP1 inhibitors); chicken DT40 Tdp1-/-;hTDP1 cells + 20 nM CPT, ATP luminescence, 48 h; Potency, µM (highest dose often 46.2 µM), for inactives: top-dose activity change, negative = growth inhibition, most hits filed as inhibitors; 420,000 tested, 12% active; note: nearly all actives have a fitted effect of over 55% in size
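Chicken DT40 Tdp1-/- cells stably complemented with human TDP1 were seeded at 400 cells/well in medium containing 20 nM camptothecin, exposed to pin-transferred compounds, and grown at 37 °C for at least 48 hr. Viability was read as ATP luminescence.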
TDP1 cell noCPT: qHTS for Inhibitors of human tyrosyl-DNA phosphodiesterase 1 (TDP1): qHTS in cells in absence of CPT; DT40 Tdp1-/- hTDP1 cells, no CPT, ATP luminescence, 48 h; Potency, µM (highest dose often 46.2 µM), for the others: top-dose activity change, negative = growth inhibition, usual class: inhibitors; 420,000 tested, 15% active; AID 686978, 2013; note: nearly all actives have a fitted effect of over 55% in size
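No-CPT arm: Tdp1-/-;hTDP1 DT40 cells (400/well) plus compounds, incubated ≥48 hr at 37 °C. Readout CellTiter-Glo luminescence.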
An asterisk follows results filed as active; ? = inconclusive; · = no result given; [ ] = dose if it differs, or a comment. Most compounds without a hit are left out; they make up all but 15% or so of the library. Calls come from the whole dose curve; as a rule, active = well fitted curve in the direction sought with a large enough effect; inconclusive = small, poorly fitted or top-dose-only effect, or another doubt; inactive = no such curve, though single readings can be large; an effect the other way counts as inactive or inconclusive. % is set by controls: 0 for no effect and ±100 for the full control effect; potency is the fitted concentration of half-maximal effect.

SMILES | ALOX12 inh | Gal4-VP16 FLuc | RORg inh | ELG1 repair inh | TDP1 cell CPT | TDP1 cell noCPT
CCCCNC(=O)N1CCN(c2ccnc3cc(Cl)ccc23)CC1 | · | ? | ? | 21µM* | 21µM* | 13µM*
Cc1ccc2nc(Nc3nc(CSc4nc5ccccc5s4)cc(=O)[nH]3)nc(C)c2c1 | 2% | -2% | -2%[10 µM] | ? | 12µM* | 15µM*
CCC(CC)c1nnc(NC(=O)c2cc([N+](=O)[O-])ccc2N2CCOCC2)s1 | ? | · | · | -27% | ? | 18µM*
CCOC(=O)c1ccc(NC(=O)c2nc[nH]c2C(=O)N[C@H](C)c2ccccc2)cc1 | 1% | 7.1µM* | 2.8µM* | ? | ? | ?
O=C1Nc2ccccc2O[C@H]2C[C@@H]1N(Cc1ccnc3ccccc13)C2 | 55%[176 µM] | · | · | · | · | ·
O=[S+]1([O-])NC2(CCN(CC3CCCCC3)CC2)COc2ccccc21 | 3%[6.33 µM] | · | · | · | · | ·
O=C(c1cc(-c2ccccc2)nn1-c1ccccc1)N1CCN(S(=O)(=O)c2c(F)cccc2F)CC1 | -5% | · | · | ? | 13µM* | ?
COc1ccccc1CNC(=O)c1cccc(S(=O)(=O)N(C)c2ccccc2)c1 | 208% | · | · | ? | 26µM* | ?
COC(=O)c1ccc(NC(=O)c2nc(-c3ccc(Cl)cc3)n3c2CCCCC3)cc1 | 1% | · | · | · | 0.73µM* | 0.82µM*
Cc1c(C)n(CCO)c2ncn3nc(CSc4nc5ccccc5o4)nc3c12 | -3% | · | · | · | · | ·
COc1ccccc1C(=O)Nc1sc2c(c1C(N)=O)CCC(C)C2 (centres undefined) | -18% | · | · | · | · | ·
O=C(CCCN1C(=O)/C(=C/c2ccccc2Cl)SC1=S)NNC(=O)c1cccnc1 | 123% | -14% | 17% | 8% | ? | ?
Cc1ccc([C@H]2C[C@H](O)[C@@H](n3cc(C4CC4)nn3)CN2Cc2cccs2)cc1 | ? | · | · | · | 9.2µM* | 12µM*
O=C(COc1cccc(F)c1)c1ccc2c(c1)N(CC(=O)N1CCOCC1)C(=O)CO2 | 34% | · | · | · | · | ·
COc1cccc2c(Nc3ccccc3C)cc(C)nc12 | 0% | -7% | -23% | -10% | 18µM* | 13µM*
C#CCNC(=O)c1nccnc1N | -45% | · | · | · | · | ·
CN(C)CCCNC(=O)C[C@H]1C[C@H](C(=O)N2CCCCC2)[C@@]2(CCc3ccccc3)c3[nH]c4cc(CCC(=O)N(C)C)ccc4c3CCN2C1=O | -3% | · | · | 22% | -5% | -9%
CCc1cc(=O)n(CC(=O)NCc2ccc(OC)cc2)c(N2CCOCC2)n1 | 1% | · | · | · | · | ·
Fc1ccc(CNC(=S)NCc2cccc(Cl)c2)cc1 | ? | ? | 45% | 7% | -19% | ?
CCc1cccc(CC)c1NC(=O)NC1CCCCC1 | -4% | 5% | -6% | 1% | -6% | -3%
O=C(O)CCCNS(=O)(=O)c1ccc(C(=O)O)cc1 | -29% | · | · | · | · | ·
Clc1ccccc1-c1nn2c(Cn3cnc4ccccc43)nnc2s1 | ? | 0% | -39% | 4% | ? | ?
CC(C)(C)c1csc(NC(=O)CSc2nc3ccccc3c(=O)[nH]2)n1 | -3% | -3% | -21% | -10% | 18µM* | 23µM*
COc1cccc2c1C(=O)c1c(O)c3c(c(O)c1C2=O)C[C@@](O)(C(=O)CO)C[C@@H]3OC1CC(N)C(O)C(C)O1 (some centres undefined) | ? | 10µM* | -40%[10 µM] | · | 0.29µM* | 0.26µM*
Cc1ccccc1Cn1c(C)nc2ccccc21 | 0% | 3.5µM* | ? | 17% | ? | 5.8µM*
COc1ccc(F)cc1[C@@H](NC(=O)C1=NNC(=O)CC1)C1CC(O)C1 (some centres undefined) | 5% | · | · | · | · | ·
CCOC(=O)c1cc(-c2ccc(C)cc2)n(CCC(=O)NCc2ccccc2)c1C | 3% | · | · | · | ? | ?
COc1ccc(N2CCN(C(=O)c3cccc(S(=O)(=O)N4CCOCC4)c3)CC2)cc1 | 2% | · | · | 19% | 6% | 3%
